# Results filed as inconclusive are left out. Calls of active or inactive are those of the source. How the source made its calls, unless noted: active means hit-call score of the fitted dose curve at least 0.9, where 1 is the maximum; inactive means score below 0.9.
# How the values were obtained:
# [1] = CCTE_Shafer_MEA_dev_firing_rate_mean: CCTE's Neural Network Formation Assay for Mean Firing Rate, Shafer Lab (AID 2284031);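 further: curve fitted for loss of firing so AC50 reflects decreased mean firing rate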
# Method in brief: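 Steps: seed rat cortical cells (1.5 x 10^5/well) with laminin on PEI-coated MEA; dose day 0; record DIV 5/7/9/12, full media and compound exchange after DIV 5 and 9 recordings; compute well-mean firing rate AUC.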
# [2] = CCTE_Shafer_MEA_dev_per_burst_spike_percent: CCTE's Neural Network Formation Assay for Percent of Spikes in a Burst, Shafer Lab (AID 2284032);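 further: fitted as a decrease in burst spike percentage below DMSO baseline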
# Method in brief: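 Value is trapezoidal AUC over recordings on days 5, 7, 9 and 12 of the well-mean fraction of spikes falling in single-electrode bursts; rat cortical cultures exposed continuously from plating, treatment renewed DIV 5 and 9, fitted downward against DMSO.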
# [3] = CCTE_Shafer_MEA_dev_active_electrodes_number: CCTE's Neural Network Formation Assay for Number of Active Electrodes, Shafer Lab (AID 2284040; active means hit-call score of the fitted dose curve at least 0.9, where 1 is the maximum;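 further: potency for loss of active electrodes versus DMSO so lower counts are hits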)
# Method in brief: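 Counts electrodes per well firing at least 5 spikes/min, recorded on days 5, 7, 9 and 12 in rat cortical cultures dosed continuously from plating (treatment refreshed DIV 5, 9). Value is the area under the curve over recordings, fitted downward relative to DMSO.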
# [4] = CCTE_Shafer_MEA_dev_burst_rate: CCTE's Neural Network Formation Assay for Burst Rate, Shafer Lab (AID 2284042);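 further: potency for loss of burst rate below DMSO control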
# Method in brief: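 Rat primary cortical cultures on PEI/laminin MEA; compound from plating, re-dosed at DIV 5, 9 media change. Single-electrode bursts/recording length, well mean of active electrodes; AUC over DIV 5–12 recordings; loss-of-signal vs DMSO.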
# [5] = CCTE_Shafer_MEA_dev_bursting_electrodes_number: CCTE's Neural Network Formation Assay for Number of Bursting Electrodes, Shafer Lab (AID 2284043; active means hit-call score of the fitted dose curve at least 0.9, where 1 is the maximum;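 further: potency is for loss of bursting electrodes relative to DMSO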)
# Method in brief: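 Number of electrodes reaching ≥1 burst every 2 min was recorded at DIV 5, 7, 9 and 12 and collapsed as trapezoidal area under the curve. Cultures were rat cortical neurons on MEA plates, dosed continuously from plating with medium and treatment refreshed on DIV 5 and 9.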
# [6] = CCTE_Shafer_MEA_dev_per_burst_interspike_interval: CCTE's Neural Network Formation Assay for Burst Interspike Interval, Shafer Lab (AID 2284044);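 further: potency for a decrease of within-burst interspike interval below DMSO level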
# Method in brief: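 Spontaneous activity of maturing rat cortical networks is recorded on DIV 5, 7, 9 and 12 under chronic compound exposure beginning at plating. Endpoint: burst interspike interval well-mean, collapsed into trapezoidal AUC and fitted in the negative direction relative to DMSO.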
# [7] = CCTE_Shafer_MEA_dev_burst_duration_mean: CCTE's Neural Network Formation Assay for Mean Burst Duration, Shafer Lab (AID 2284045)
# Method in brief: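 Mean single-electrode burst duration (first to last spike), averaged over bursting electrodes per well, then integrated as area-under-curve across recordings at days 5, 7, 9 and 12. Rat cortical cultures on MEAs, compound present from plating, refreshed at feeds.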
# [8] = CCTE_Shafer_MEA_dev_interburst_interval_mean: CCTE's Neural Network Formation Assay for Mean Interburst Interval, Shafer Lab (AID 2284046);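 further: well-mean interburst interval of bursting electrodes as AUC over four recording days; curve fitted for decrease in interburst interval relative to DMSO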
# Method in brief: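 Rat cortical neurons, 1.5 x 10^5 cells/well, 48-well MEA; compound from day 0 through DIV 12, media and treatment renewed DIV 5/9. Recordings DIV 5, 7, 9, 12; well-mean interburst interval → trapezoidal AUC, loss direction vs DMSO.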
# [9] = CCTE_Shafer_MEA_dev_inter_network_spike_interval_mean: CCTE's Neural Network Formation Assay for Mean Inter-network Spike Interval, Shafer Lab (AID 2284047);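 further: potency for a decrease in mean inter-network spike interval below DMSO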
# Method in brief: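 Primary rat cortical neurons on PEI-coated 48-well MEAs (16 electrodes/well) were exposed from plating day 0 to DIV 12, with dosing renewed at DIV 5 and 9. Recordings at DIV 5, 7, 9, 12 were collapsed by trapezoidal AUC, loss-of-signal fit vs DMSO.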
# [10] = CCTE_Shafer_MEA_dev_network_spike_peak: CCTE's Neural Network Formation Assay for Mean Number of Electrodes in Network Spike, Shafer Lab (AID 2284049);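 further: fitted for loss of signal meaning fewer electrodes in network spikes than DMSO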
# Method in brief: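 Rat cortical primary culture, 1.5 x 10^5 cells/well, 48-well MEA (16 electrodes/well). Dosing day 0 through DIV 12, full media/compound exchange DIV 5, 9. AxIS adaptive spike detection; AUC over days 5/7/9/12; loss-of-signal vs DMSO.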
# [11] = CCTE_Shafer_MEA_dev_spike_duration_mean: CCTE's Neural Network Formation Assay for Mean Spike Duration, Shafer Lab (AID 2284051);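 further: mean network spike duration pooled as area under curve over DIV 5 to 12 recordings; potency for a decrease in mean network spike duration versus DMSO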
# Method in brief: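 Rat cortical primary cultures, 48-well MEA (16 electrodes/well); compound from plating, renewed DIV 5, 9. Network spike duration (AxIS adaptive detector) recorded DIV 5/7/9/12, combined as trapezoidal AUC; loss direction vs DMSO.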
# [12] = CCTE_Shafer_MEA_dev_network_spike_duration_std: CCTE's Neural Network Formation Assay for Standard Deviation of Network Spike Duration, Shafer Lab (AID 2284052);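 further: hits are decreases in network spike duration SD versus DMSO vehicle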
# Method in brief: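 Rat cortical cultures, 1.5 x 10^5 cells/well, exposed continuously from plating to DIV 12 with media/compound renewal at DIV 5, 9. Spontaneous activity recorded DIV 5/7/9/12, AxIS adaptive spike detector; AUC across days; negative direction vs DMSO.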
# [13] = CCTE_Shafer_MEA_dev_per_network_spike_spike_number_mean: CCTE's Neural Network Formation Assay for Mean Number of Spikes in a Network Spike, Shafer Lab (AID 2284053);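 further: fitted as decrease in spikes per network spike relative to DMSO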
# Method in brief: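 Rat cortical primary cultures on 48-well MEA; compound from day 0, re-dosed with full media change DIV 5, 9. Recorded DIV 5, 7, 9, 12; spikes in 0.05 s window at network-spike peak ÷ total network spikes; AUC; loss vs DMSO.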
# [14] = CCTE_Shafer_MEA_dev_per_network_spike_spike_percent: CCTE's Neural Network Formation Assay for Percent of Spikes in a Network Spike, Shafer Lab (AID 2284054)
# Method in brief: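 Metric: fraction of spikes falling in a 0.05 s window at network-spike peaks. Recordings were made on days 5, 7, 9 and 12 and collapsed by trapezoidal AUC. Cultures were rat cortical neurons on MEA plates, dosed continuously from plating, re-dosed at media changes.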
# [15] = CCTE_Shafer_MEA_dev_LDH: CCTE's Lactate Dehydrogenase Assay for Cytotoxicity in the Neural Network Formation Assay, Shafer Lab (AID 2284068; active means hit-call score of the fitted dose curve at least 0.9, where 1 is the maximum;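 further: exposure for twelve days from plating with re-dosing on DIV 5 and 9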)
# Method in brief: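 Rat cortical primary neurons, MEA culture; dosing day 0–12, full medium plus compound exchange DIV 5, 9. Read-out: LDH enzyme activity, spectrophotometric. DMSO = negative control/baseline; signal loss → cytotoxicity.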
# [16] = CCTE_Shafer_MEA_dev_AB: CCTE's Alamar Blue Assay for Cytotoxicity in the Neural Network Formation Assay, Shafer Lab (AID 2284083; active means hit-call score of the fitted dose curve at least 0.9, where 1 is the maximum;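 further: resazurin reduction fluorescence as viability of cultured neurons; twelve days of exposure from plating with re-dosing on DIV 5 and 9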)
# Method in brief: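 Rat cortical primary cultures, 1.5 x 10^5 cells/well on MEA; continuous compound exposure over 12 days of network development, re-dosed with full medium change DIV 5 and 9. Alamar Blue fluorescence; loss of signal = cytotoxicity vs DMSO baseline.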
# [17] = CCTE_Shafer_MEA_dev_mutual_information_norm: CCTE's Neural Network Formation Assay for Mutual Information Normalization, Shafer Lab (AID 2284091);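 further: mutual information between electrodes summarised as area under curve across four recording days; potency is for a decrease in mutual information relative to DMSO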
# Method in brief: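 Shared information across electrodes, tracked on days 5, 7, 9 and 12 of network development and collapsed as trapezoidal area under the curve. Rat cortical cultures were treated continuously from plating, with treatment renewed at feeds on DIV 5 and 9; DMSO baseline, negative-direction fit.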
# [18] = CCTE_Shafer_MEA_dev_correlation_coefficient_mean: CCTE's Neural Network Formation Assay for Mean Correlation Coefficient, Shafer Lab (AID 2284093);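 further: well mean pairwise spike train correlation integrated as AUC over recording days 5 to 12; potency fitted for loss of correlation relative to DMSO vehicle wells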
# Method in brief: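 Rat cortical cultures, 1.5 x 10^5 cells/well, dosed from day 0 for 12 days. Spontaneous spikes recorded DIV 5/7/9/12; electrode-pair correlation coefficients averaged, AUC taken. Fit in loss direction vs DMSO.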
# [19] = UKN2_HCS_IMR90_neural_migration: University of Konstanz (UKN) Leist Lab Neural Crest Cell Migration Assay in human induced IMR90 Pluripotent Stem Cells (UKN2) (AID 2284204); conditions: actives raise or lower the signal
# Method in brief: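 High-content imaging of calcein-AM and Hoechst stained cells quantifies migration into a stopper-defined gap after 24 h compound exposure. Neural crest cells from IMR90 iPSC migrated 24 h in EGF/FGF N2-S medium before dosing; DMSO baseline.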
# [20] = IUF_NPC1b_proliferation_BrdU_72hr: Leibniz Research Institute for Environmental Medicine (IUF) 72-hour Neural Progenitor Cell Bromodeoxyuridine (BrdU) Proliferation Assay (NPC1b) (AID 2284207)
# Method in brief: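 Human fetal cortex-derived (GW 16-19) neural progenitor spheres, 0.25-0.35 mm, one per well in EGF/FGF proliferation medium, exposed to compound for 72 h at 37C, pH 7.2-7.6. BrdU incorporation over the final 16 h read by luminescence ELISA, relative to DMSO.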
# [21] = IUF_NPC1a_proliferation_area_72hr: Leibniz Research Institute for Environmental Medicine (IUF) 72-hour Neural Progenitor Cell Proliferation Area Assay (NPC1a) (AID 2284208)
# Method in brief: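 Measured in 3D suspension: each well held one primary hNPC sphere grown with EGF and FGF at pH 7.2-7.6. Compound stayed on for 72 h, then area was imaged; spheres lacking growth factors defined reduced proliferation.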
# [22] = IUF_NPC1_viability_72hr: Viability Assessment at 72 hours in the Leibniz Research Institute for Environmental Medicine (IUF) Neural Progenitor Cell Proliferation Assay (NPC1) (AID 2284209)
# Method in brief: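 Spheres of primary human neural progenitors were plated singly in proliferation medium and treated for 72 h. Mitochondrial reduction of resazurin was then measured by fluorescence and analysed against DMSO controls.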
# [23] = CCTE_Mundy_HCI_Cortical_Synap_Neur_Matur_NeuriteSpotCountPerNeuriteLength: CCTE's Synaptogenesis and Neurite Maturation Assay in rat cortical cells for Neurite Spot Count per Neurite Length, Mundy Lab (AID 2284210)
# Method in brief: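 Synaptophysin spots per unit neurite length, measured by automated imaging of MAP2/synaptophysin/Hoechst-stained neurons. Cultures from rat cortex received chemical at DIV 7 with media change through DIV 12; glial growth arrested by AraC at DIV 5; DMSO baseline.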
# [24] = CCTE_Mundy_HCI_Cortical_Synap_Neur_Matur_BPCount: CCTE's Synaptogenesis and Neurite Maturation Assay in rat cortical cells for Branch Point Count, Mundy Lab (AID 2284211)
# Method in brief: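 HCI read-out of branch points from MAP2/synaptophysin/Hoechst immunofluorescence; rat cortical cultures, AraC DIV 5, dosing DIV 7, fixed DIV 12; fit in positive direction vs DMSO baseline.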
# [25] = CCTE_Mundy_HCI_Cortical_NOG_NeuriteCount: CCTE's Neurite Outgrowth Assay in rat cortical cells for Neurite Count, Mundy Lab (AID 2284212);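 further: cells fixed about two days after chemical exposure began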
# Method in brief: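 Rat cortical primary cells; compound added 2 h post-plating, 1/10 dilution of working solution. Anti-betaIII-tubulin/AF488 ICC; ArrayScan neurite count vs DMSO.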
# [26] = CCTE_Mundy_HCI_Cortical_NOG_NeuriteLength: CCTE's Neurite Outgrowth Assay in rat cortical cells for Neurite Length, Mundy Lab (AID 2284213);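 further: neurites imaged about 48 to 50 h after chemical exposure began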
# Method in brief: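 First, rat primary cortical cells were plated and, 2 h later, given test chemical as a 1/10 dilution. Finally, βIII-tubulin immunostaining enabled automated imaging of neurite length.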
smiles,measurement,setting,value
CC1(C)C(C=C(Cl)c2ccc(Cl)cc2)C1C(=O)OC(C#N)c1ccc(F)c(Oc2ccccc2)c1 (stereo unspecified),AC50,[1],4.24 µM (active)
same,AC50,[2],13 µM (active)
same,AC50,[3],12.8 µM (active)
same,AC50,[4],9.91 µM (active)
same,AC50,[5],12.9 µM (active)
same,AC50,[6],7.6 µM (active)
same,outcome,[7],inactive
same,AC50,[8],13.6 µM (active)
same,AC50,[9],4.11 µM (active)
same,AC50,[10],13.1 µM (active)
same,AC50,[11],5.21 µM (active)
same,AC50,[12],6.89 µM (active)
same,AC50,[13],6.7 µM (active)
same,AC50,[14],23.3 µM (active)
same,AC50,[15],14.3 µM (active)
same,AC50,[16],17.1 µM (active)
same,AC50,[17],5.42 µM (active)
same,AC50,[18],12.8 µM (active)
same,outcome,[19],inactive
same,outcome,[20],inactive
same,outcome,[21],inactive
same,outcome,[22],inactive
same,outcome,[23],inactive
same,AC50,[24],50 µM (active)
same,AC50,[25],39.1 µM (active)
same,AC50,[26],50 µM (active)

# — PubChem BioAssay (EPA / NIEHS)
